Assay results from PubChem BioAssay (EPA / NIEHS).
Several values for one entry are separate records, joined by “and”; a condition that tells them apart may be missing. Equal entries are not always repeated. Some structures have more than one record in an assay (separate samples or runs), and their calls can disagree. Activity calls are given as the source filed them. Rule for the calls: active = hit-call score of the fitted dose curve at least 0.9, where 1 is the maximum; inactive = score below 0.9.

Experiments:
[1] = read-out: Plasminogen activator inhibitor-1 (PAI1), SERPINE1 (gene 5054); assay: BSK_MyoF_PAI1: BioMAP Diversity Plus: MyoF Assay for Plasminogen activator inhibitor-1 (PAI1) Biomarker Activity (AID 2284256); details: primary human lung fibroblasts
How it was run: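 ELISA read-out of PAI-1 from primary human lung fibroblast cultures 24 h after dosing; gain-of-signal fit versus DMSO control.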

Decorin, DCN (gene 1634) = assay: BSK_MyoF_Decorin: BioMAP Diversity Plus: MyoF Assay for Decorin Biomarker Activity (AID 2284265); details: primary human lung fibroblasts
How it was run: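 Human lung fibroblasts in the MyoF system were exposed to compound for 24 h, after which decorin was quantified by ELISA. Activity was fitted in the positive direction relative to DMSO negative control.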

[2] = BSK_MyoF_SRB: Viability Assessment in the BioMAP Diversity Plus: MyoF Assay (AID 2284267); details: primary human lung fibroblasts;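 note: total protein by SRB absorbance in parallel cultures as cytotoxicity measure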
How it was run: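 Cytotoxicity read-out: after 10% TCA fixation, parallel human lung fibroblast cultures were stained with 0.1% SRB at 24 h post-dosing and read at 560 nm; DMSO served as baseline.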

[3] = read-out: Matrix Metallopeptidase 1 (MMP1), MMP1 (gene 4312); assay: BSK_MyoF_MMP1: BioMAP Diversity Plus: MyoF Assay for Matrix Metallopeptidase 1 (MMP1) Biomarker Activity (AID 2284268); details: primary human lung fibroblasts
How it was run: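 ELISA readout of MMP1 in primary human lung fibroblast cultures, 24 h post-dosing. Gain of signal versus DMSO vehicle control defines activity. Parallel SRB staining (0.1% after 10% TCA fixation, 560 nm) flags overt cytotoxicity.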

[4] = read-out: Monokine induced gamma interferon (MIG), CXCL9 (gene 4283); assay: BSK_KF3CT_MIG: BioMAP Diversity Plus: KF3CT Assay for Monokine induced gamma interferon (MIG) Biomarker Activity (AID 2284248); details: primary human keratinocytes with fibroblasts
How it was run: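 Human keratinocyte plus foreskin fibroblast primary co-culture dosed with test chemical for 24 h; MIG level measured by ELISA and fitted in the positive direction against DMSO as baseline.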

[5] = read-out: Interferon-inducible T-cell alpha chemoattractant (ITAC), CXCL11 (gene 6373); assay: BSK_hDFCGF_ITAC: BioMAP Diversity Plus: hDFCGF Assay for Interferon-inducible T-cell alpha chemoattractant (ITAC) Biomarker Activity (AID 2284251); details: primary human foreskin fibroblasts
How it was run: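 Measured by ELISA, the chemokine level serves as the endpoint in human skin fibroblast primary cultures 24 h after compound addition. Increases relative to DMSO-treated wells define activity.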

[6] = read-out: Plasminogen activator inhibitor-1 (PAI1), SERPINE1 (gene 5054); assay: BSK_KF3CT_PAI1: BioMAP Diversity Plus: KF3CT Assay for Plasminogen activator inhibitor-1 (PAI1) Biomarker Activity (AID 2284252); details: primary human keratinocytes with fibroblasts
How it was run: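 PAI-1 levels quantified by ELISA after 24 h compound exposure of primary human skin keratinocytes co-cultured with fibroblasts. Activity is the gain relative to DMSO; cytotoxicity tracked in parallel cultures via SRB staining.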

[7] = read-out: Monocyte Chemoattractant Protein-1 (MCP1), CCL2 (gene 6347); assay: BSK_IMphg_MCP1: BioMAP Diversity Plus: IMphg Assay for Monocyte Chemoattractant Protein-1 (MCP1) Biomarker Activity (AID 2284253); details: primary human endothelial cells with macrophages
How it was run: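 ELISA readout of MCP-1 at 24 hours in IMphg co-cultures of venular endothelial cells and macrophages, normalised to DMSO; parallel cultures stained with sulforhodamine B for overt cytotoxicity.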

[8] = read-out: Interleukin-8 (IL8), CXCL8 (gene 3576); assay: BSK_KF3CT_IL8: BioMAP Diversity Plus: KF3CT Assay for Interleukin-8 (IL8) Biomarker Activity (AID 2284254); details: primary human keratinocytes with fibroblasts
How it was run: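 Human primary keratinocyte plus foreskin fibroblast co-culture dosed with test chemicals; IL-8 measured by ELISA 24 h after dosing. Activity fitted in the positive direction relative to DMSO negative control.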

[9] = read-out: Macrophage Inflammatory Protein-1 Alpha (MIP1a), CCL3 (gene 6348); assay: BSK_IMphg_MIP1a: BioMAP Diversity Plus: IMphg Assay for Macrophage Inflammatory Protein-1 Alpha (MIP1a) Biomarker Activity (AID 2284255); details: primary human endothelial cells with macrophages
How it was run: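 MIP-1a protein levels were quantified by ELISA after 24 h treatment of human endothelial cell–macrophage co-cultures, compared with DMSO. Parallel cultures were fixed with TCA and stained with 0.1% SRB to gauge overt cytotoxicity.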

CD69, CD69 (gene 969) = assay: BSK_IMphg_CD69: BioMAP Diversity Plus: IMphg Assay for CD69 Biomarker Activity (AID 2284257); details: primary human endothelial cells with macrophages
How it was run: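 Readout is ELISA for CD69 in primary human venular endothelial cell/macrophage co-culture, taken at 24 h post-dosing. SRB staining of parallel cultures gauged overt cytotoxicity; signal increase versus DMSO defined activity.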

[10] = read-out: Eotaxin 3, CCL26 (gene 10344); assay: BSK_BF4T_Eotaxin3: BioMAP Diversity Plus: BF4T Assay for Eotaxin 3 Biomarker Activity (AID 2284258); details: primary human bronchial epithelial cells with fibroblasts
How it was run: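 ELISA measurement of Eotaxin-3 after 24 h chemical exposure in a bronchial epithelial/dermal fibroblast co-culture, with DMSO as baseline. Parallel SRB staining (0.1% SRB after 10% TCA fixation, 560 nm) flagged overt cytotoxicity.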

[11] = read-out: Intercellular Adhesion Molecule 1 (ICAM1), ICAM1 (gene 3383); assay: BSK_BF4T_ICAM1: BioMAP Diversity Plus: BF4T Assay for Intercellular Adhesion Molecule 1 (ICAM1) Biomarker Activity (AID 2284260); details: primary human bronchial epithelial cells with fibroblasts
How it was run: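 ICAM-1 levels measured by ELISA after 24 h chemical treatment of bronchial epithelial cell/dermal fibroblast co-cultures, read against DMSO baseline. Overt cytotoxicity checked in parallel cultures by sulforhodamine B staining.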

CD90, THY1 (gene 7070) = assay: BSK_BF4T_CD90: BioMAP Diversity Plus: BF4T Assay for CD90 Biomarker Activity (AID 2284262); details: primary human bronchial epithelial cells with fibroblasts
How it was run: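 CD90 levels by ELISA after 24 h treatment of human bronchial epithelial cell/dermal fibroblast cultures, analysed versus DMSO. Overt cytotoxicity checked in parallel cultures by sulforhodamine B staining.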

[12] = read-out: Interleukin-8 (IL8), CXCL8 (gene 3576); assay: BSK_BF4T_IL8: BioMAP Diversity Plus: BF4T Assay for Interleukin-8 (IL8) Biomarker Activity (AID 2284263); details: primary human bronchial epithelial cells with fibroblasts
How it was run: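 Human bronchial epithelial cells with dermal fibroblasts co-culture; IL-8 measured by ELISA 24 hours after dosing, fitted vs DMSO. Cytotoxicity tracked in parallel cultures by SRB total-protein staining.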

[13] = read-out: Interleukin-1 alpha (IL1a), IL1A (gene 3552); assay: BSK_BF4T_IL1a: BioMAP Diversity Plus: BF4T Assay for Interleukin-1 alpha (IL1a) Biomarker Activity (AID 2284264); details: primary human bronchial epithelial cells with fibroblasts
How it was run: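 ELISA read-out of IL-1α from bronchial epithelial cell/dermal fibroblast co-cultures 24 h after compound addition. Increases scored against DMSO negative control. Cytotoxicity monitored by sulforhodamine B staining of parallel cultures.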

KRT18 (gene 3875) = assay: BSK_BF4T_Keratin818: BioMAP Diversity Plus: BF4T Assay for Keratin 818 Biomarker Activity (AID 2284266); details: primary human bronchial epithelial cells with fibroblasts
How it was run: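 Keratin 8/18 levels quantified by ELISA after 24 h chemical treatment of bronchial epithelial cell/dermal fibroblast co-cultures, fitted in positive direction relative to DMSO. Parallel SRB staining tracks overt cytotoxicity.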

[14] = read-out: Matrix Metallopeptidase 1 (MMP1), MMP1 (gene 4312); assay: BSK_BF4T_MMP1: BioMAP Diversity Plus: BF4T Assay for Matrix Metallopeptidase 1 (MMP1) Biomarker Activity (AID 2284270); details: primary human bronchial epithelial cells with fibroblasts
How it was run: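 MMP-1 quantified by ELISA in primary human bronchial epithelial/dermal fibroblast co-cultures, 24 hours post-dosing, with DMSO as baseline; parallel sulforhodamine B staining (560 nm) tracks overt cytotoxicity.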

[15] = read-out: Matrix Metallopeptidase 3 (MMP3), MMP3 (gene 4314); assay: BSK_BF4T_MMP3: BioMAP Diversity Plus: BF4T Assay for Matrix Metallopeptidase 3 (MMP3) Biomarker Activity (AID 2284271); details: primary human bronchial epithelial cells with fibroblasts
How it was run: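 MMP-3 level read by ELISA after 24 h chemical exposure of bronchial epithelial cell/dermal fibroblast co-cultures, fitted upward relative to DMSO. Parallel cultures stained with 0.1% SRB after TCA fixation gauge overt cytotoxicity.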

[16] = read-out: Tissue plasminogen activator (tPA), PLAT (gene 5327); assay: BSK_BF4T_tPA: BioMAP Diversity Plus: BF4T Assay for Tissue plasminogen activator (tPA) Biomarker Activity (AID 2284272); details: primary human bronchial epithelial cells with fibroblasts
How it was run: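 tPA level quantified by ELISA at 24 h post-treatment in bronchial epithelial/dermal fibroblast co-cultures, gain of signal scored against DMSO baseline. Parallel cultures stained with 0.1% SRB (560 nm) to flag overt cytotoxicity.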

Measured: AC50

CCOP(=S)(OCC)SCS(=O)(=O)CC
inactive: [1] | Decorin, DCN (gene 1634) | [2] | [3]

COP(=O)(O)OC
inactive: [1] | Decorin, DCN (gene 1634) | [2] | [3]

ClC(Cl)=C(c1ccc(Cl)cc1)c1ccccc1Cl
active: [1] 9.39 µM | Decorin, DCN (gene 1634) 9.47 µM | [2] 6.71 µM | [3] 9.59 µM

O=C(O)C(F)(F)OC(F)(F)C(F)(F)OC(F)(F)F
inactive: all assays above

Cc1ccc2c(c1N)C(=O)c1ccccc1C2=O
inactive: [1] | Decorin, DCN (gene 1634) | [2] | [3]

c1ccc2c(c1)sc1ccccc12
inactive: [1] | Decorin, DCN (gene 1634) | [2] | [3]

N#Cc1cc([N+](=O)[O-])ccc1N
inactive: [1] | Decorin, DCN (gene 1634) | [2] | [3]

C=CC(=O)OCC(CC)(COC(=O)C=C)COC(=O)C=C
active: [1] 2.7 µM | Decorin, DCN (gene 1634) 3.09 µM | [2] 2.91 µM | [3] 3.88 µM

NC(=O)C(F)(F)C(F)(F)F
inactive: all assays above

CC(O)C(F)(F)C(F)(F)F (centres undefined)
inactive: all assays above

O=C(O)C=CC(F)(C(F)(F)F)C(F)(F)F
inactive: all assays above

O=C(O)C(F)(OC(F)(F)C(F)(F)C(F)(F)F)C(F)(F)F (centres undefined)
inactive: all assays above

CCCCOCCOP(=O)(OCCOCCCC)OCCOCCCC
active: [1] 0.0918 µM
inactive: Decorin, DCN (gene 1634) | [2] | [3]

CCOP(=S)(OCC)SCn1nnc2ccccc2c1=O
inactive: [1] | Decorin, DCN (gene 1634) | [2] | [3]

CC(C)(C)c1ccccc1OP(=O)(Oc1ccccc1)Oc1ccccc1
inactive: Decorin, DCN (gene 1634)
active: [1] 20 µM | [2] 20 µM | [3] 5.26 µM

CCCCC(CC)COC(=O)c1c(Br)c(Br)c(Br)c(Br)c1C(=O)OCC(CC)CCCC (centres undefined)
inactive: [1] | Decorin, DCN (gene 1634) | [2] | [3]

CCOP(=S)(OCC)SCSc1ccc(Cl)cc1
active: [1] 3.97 µM | [3] 30.1 µM
inactive: Decorin, DCN (gene 1634) | [2]

OCC(F)(F)OC(F)(F)C(F)(F)OC(F)(F)C(F)(F)OC(F)(F)CO
inactive: [4] | [6] | [7] | [8] | [9] | [1] | CD69, CD69 (gene 969) | [10] | [11] | CD90, THY1 (gene 7070) | [12] | [13] | Decorin, DCN (gene 1634) | KRT18 (gene 3875) | [2] | [3] | [14] | [15]
active: [5] 23 µM and 22.1 µM | [7] 7.09 µM | [11] 26.9 µM | [16] 30 µM and 24 µM

COP(N)(=S)OC
inactive: [1] | Decorin, DCN (gene 1634) | [2] | [3]

COC(=O)C(F)(F)C(F)(F)OC(F)(C(F)(F)F)C(F)(F)OC(F)=C(F)F (centres undefined)
active: [5] 4.67 µM and 5.4 µM
inactive: all other assays above
